Experimental data reported in PubChem BioAssay AID1851 (National Center for Advancing Translational Sciences (NCATS), 2009).
Values joined by “and” are separate entries in the source; they are usually repeats but may differ in a detail not shown here. Equal values may be shown once. The campaign covered roughly 16,000 compounds. About 5,100 (32%) were called active. Roughly 25% stayed inconclusive and do not appear here. The list shows a part of the results. Values without a mark were called inactive. Calls come from the whole dose curve; as a rule, active = well fitted curve in the direction sought with a large enough effect; inconclusive = small, poorly fitted or top-dose-only effect, or effect the other way; inactive = no such curve, though single readings can be large or run the other way.

The molecules below were run against Cytochrome P450 3A4 (Homo sapiens) (UniProt P08684) (assay: Cytochrome panel assay with activity outcomes). Details: recombinant CYP, pro-luciferin dealkylation, luminescence, p450-cyp3a4; series mostly up to 57.1 µM.
Sequence of Cytochrome P450 3A4 (Homo sapiens) (P08684 whole entry, looked up): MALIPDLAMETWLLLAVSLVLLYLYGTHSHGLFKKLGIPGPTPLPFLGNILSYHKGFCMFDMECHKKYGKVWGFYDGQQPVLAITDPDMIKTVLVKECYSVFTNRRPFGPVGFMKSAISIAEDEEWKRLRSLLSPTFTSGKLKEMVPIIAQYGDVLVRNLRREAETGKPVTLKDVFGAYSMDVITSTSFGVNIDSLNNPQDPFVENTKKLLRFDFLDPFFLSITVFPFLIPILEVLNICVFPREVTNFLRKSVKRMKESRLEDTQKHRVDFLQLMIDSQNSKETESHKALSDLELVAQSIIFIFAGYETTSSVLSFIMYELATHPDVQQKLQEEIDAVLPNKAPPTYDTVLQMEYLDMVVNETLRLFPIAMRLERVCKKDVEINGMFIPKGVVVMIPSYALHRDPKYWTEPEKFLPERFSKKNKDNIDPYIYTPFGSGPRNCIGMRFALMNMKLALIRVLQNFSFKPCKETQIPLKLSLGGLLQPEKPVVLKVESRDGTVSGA
% is set by controls: 0 for no effect and ±100 for the full control effect.

Row | SMILES | AC50 | activity, negative = inhibition
1 | COCC(=O)N1CCC[C@@]2(CCN(c3ncccn3)C2)C1 | inactive | –
2 | CCOC(=O)c1c(NC(C)=O)sc2c(OC)cccc12 | 2 µM (active) | –
3 | CN(C)CCNc1nc2c(c(=O)n(C)c(=O)n2C)n1C | – | -5.65% [at 11.4 µM]
4 | CCOc1ccc(OCC)c(NC(=O)C2CCCN(S(=O)(=O)c3cccs3)C2)c1 (stereo not drawn) | 5.62 µM (active) | –
5 | Cc1cc(N2CCN(C)CC2)n2nc(-c3ccc(Cl)cc3)nc2n1 | – | -14.4% [at 11.4 µM]
6 | CS(=O)(=O)Nc1cccc(-c2nc(NCc3ccccc3)c3ccccc3n2)c1 | 3.16 µM (active) | –
7 | COc1cccc(Cn2c(=O)c(CCc3ccccc3)nc3cnc(OC)nc32)c1 | 2.51 µM (active) | –
8 | C[C@@H](C(=O)NCCc1c[nH]c2ccccc12)[C@@H]1C[C@@]1(C)[C@@H](NC(=O)OCc1ccccc1)c1ccccc1 | 3.16 µM (active) | –
9 | O=C(O)c1sc2cc(C(F)(F)F)cnc2c1-c1ccccc1 | inactive | –
10 | Nc1ccc(S(=O)(=O)NCc2nccs2)cc1 | – | -10.4% [at 11.4 µM]
11 | c1cncc(-c2cncnc2-n2ccnc2)c1 | 7.94 µM (active) | –
12 | CN1CCN(c2ncc3nc(-c4cccs4)c(=O)n(CCc4ccccc4)c3n2)CC1 | 20 µM (active) | –
13 | O=C(c1cnccn1)N1CCC[C@@]2(CCN(c3ccccc3)C2)C1 | 7.94 µM (active) | –
14 | NCCCCCc1nnc(SCc2ccc(Cl)cc2Cl)o1 | 12.6 µM (active) | –
15 | CC(Cc1ccccc1)NC(=O)CSc1nc2nc3c(cc2c(=O)n1-c1ccccc1)COC(C)(C)C3 (stereo not drawn) | 7.94 µM (active) | –
16 | COC(=O)[C@@H]1[C@@H]2C[C@H]3c4[nH]c5ccccc5c4CCN3C[C@@H]2CC[C@@H]1OS(=O)(=O)O | – | 0.48% [at 11.4 µM]
17 | C[C@@H](c1ccccc1)N1C(=O)[C@H]2[C@H]3[C@H](O)[C@H](O)C/C(=N/OC[C@@H](O)COCc4ccco4)[C@@H]3CC[C@@H]2C1=O | 3.16 µM (active) | –
18 | COc1cccc(NC(=O)CSc2nnc(CN3CCOCC3)n2C)c1 | inactive | –
19 | CS(=O)(=O)Nc1cccc(-c2nc(Nc3ccncc3)c3ccccc3n2)c1 | 3.98 µM (active) | –
20 | Cc1ccc(S(=O)(=O)CC#CCOC(=O)c2ccc([N+](=O)[O-])cc2)cc1 | 15.8 µM (active) | –
21 | COc1cccc(Cn2c(=O)c(CCc3ccccc3)nc3cncnc32)c1 | 2.51 µM (active) | –

Row | SMILES | AC50 | activity, negative = inhibition
22 | CCNc1ncc2nc(-c3cn(C)c4ccccc34)c(=O)n(Cc3ccc(F)cc3)c2n1 | 15.8 µM (active) | –
23 | CCOC(=O)c1[nH]c2ccc(OC)cc2c1NC(=O)c1ccc2c(c1)OCO2 | 1.41 µM (active) | –
24 | CN1CCC(=C2c3ccccc3C=Cc3ccccc32)CC1 | inactive | –
25 | COc1ccccc1N/C(=N/S(=O)(=O)c1ccc(C)cc1)c1ccc(Cl)cc1 | 2.24 µM (active) | –
26 | Clc1ccc2c(c1)N(CCCN1CCCC13CCCCC3)c1ccccc1S2 | – | -16.3% [at 11.4 µM]
27 | O=C(O)C/C(=C\c1ccccc1)C(=O)O | – | -16.3% [at 11.4 µM]
28 | Cc1nnc(NC(=O)CSc2ncnc3c2cnn3-c2ccccc2C)s1 | inactive | –
29 | CC1=C(C)/C(=N\OC(=O)/C=C/c2ccccc2)C=CC1=O | inactive | –
30 | O=C1C[C@@H](O)[C@@H](O)[C@H]2[C@@H]3C(=O)N(c4cccc(Oc5ccccc5)c4)C(=O)[C@@H]3CC[C@H]12 | – | -19.7% [at 11.4 µM] and -7.2% [at 11.4 µM]
31 | COCCn1c(=S)[nH]c2cc(C(=O)NC(C)C)ccc2c1=O | inactive | –
32 | N#Cc1cccc(NC(=O)N2CCCC3(CCN(C(=O)c4ccco4)CC3)C2)c1 | 5.01 µM (active) | –
33 | CCc1cccc2c(-c3ccccc3)c3c(nc12)OCC3 | inactive | –
34 | N[C@H](C(=O)O)[C@@H]1[C@@H](C(=O)O)C1(F)F | inactive | –
35 | CCCCCC(=O)N1CC2(CC(c3cccc(NC(=O)c4ccccc4)c3)=NO2)C[C@@H]1C(N)=O (stereo partly drawn) | 15.8 µM (active) | –
36 | COc1ccc(O[C@H]2C=C[C@@H](c3ccccc3)O[C@@H]2CO/N=C(\C)CCN2CCCc3nc(C)c(C)cc32)cc1 | 3.16 µM (active) | –
37 | O=C(O)[C@@H]1[C@@H](C(=O)NCc2ccccn2)[C@@H]2C=C[C@@H]1O2 | – | -5.18% [at 11.4 µM]
38 | CCOC(=O)c1[nH]c2ccc(Cl)cc2c1-c1ccccc1 | inactive | –
39 | CC1CCc2cc(F)ccc2N1C(=O)CSc1nnc2c(n1)[nH]c1ccc(F)cc12 (stereo not drawn) | 2 µM (active) | –
40 | COc1ccc(CNc2ncncc2-c2ccccc2OC)c(OC)c1 | 0.316 µM (active) | –
41 | CS(=O)(=O)N1CCC2(CC1)CN(c1ccncc1)C2 | inactive | –
42 | Cc1cc(S(=O)(=O)NCCN(C)C)c(C)s1 | inactive | –

Row | SMILES | AC50 | activity, negative = inhibition
43 | CS(=O)(=O)c1ccc(Cn2c3c(c4cc(F)cc(F)c42)CCC[C@H]3CC(=O)O)cc1 | 39.8 µM (active) | –
44 | Cc1noc(C)c1C(=O)N1CCC2(CC1)CN(c1ncccn1)C2 | inactive | –
45 | O=C(c1ccncc1)N1CCC2(CCCN(Cc3ccncc3)C2)CC1 | 5.01 µM (active) | –
46 | CC1CCN(C(=O)CN(C)S(=O)(=O)c2cccc3nsnc23)CC1 | 3.55 µM (active) | –
47 | COc1ccc(C(=O)Nc2cccc(/C(C)=N/NC(=O)c3ccc([N+](=O)[O-])cc3)c2)cc1OC | – | -28.5% [at 2.29 µM]
48 | OCCCN=C1CCCCC1 | – | -15.7% [at 11.4 µM]
49 | O=C(CCc1ccccc1)NNC(=O)C1CCCCC1 | – | -0.205% [at 2.29 µM]
50 | COc1ccc(C[C@@](C)(N)C(=O)O)cc1OC | inactive | –
51 | N#Cc1c[nH]n2c(=O)c3c(nc12)CCCC3 | inactive | –
52 | COc1ccc2c3c([nH]c2c1)[C@@H]1C[C@@H]2[C@@H](C[C@H](O)[C@H](OC)[C@H]2C(=O)O)CN1CC3 | inactive | –
53 | CCCCNC(=O)CCC(=O)Nc1ccc2nc(N3CCOCC3)cc(C)c2c1 | 5.01 µM (active) | –
54 | CC(C)(C)NC[C@@H](O)COc1ccccc1C1CCCC1 | – | -7.01% [at 25.6 µM]
55 | CCn1c(COc2ccccc2)nnc1SCC(=O)c1cccc([N+](=O)[O-])c1 | 12.6 µM (active) | –
56 | C#CCSc1n[nH]c(-c2ccco2)n1 | – | -10.2% [at 11.4 µM]
57 | O=C(c1cnccn1)N1CCC2(CC1)CN(Cc1cc(C(F)(F)F)cc(C(F)(F)F)c1)C2 | inactive | –
58 | O=C(c1ccccc1)c1ccc2nc(-c3ccc(NC(=O)c4ccccc4F)cc3)[nH]c2c1 | inactive | –
59 | NS(=O)(=O)c1cc(Br)c(N=Nc2ccc(O)c3ncccc23)c(Br)c1 | – | -8.46% [at 11.4 µM]
60 | CCOc1cc(/C=C2/NC(=O)N(CC(=O)Nc3cccc(C)c3)C2=O)ccc1OC | 1.78 µM (active) | –
61 | COc1ccc(-n2c(=O)c(C)nc3cncnc32)cc1 | 5.01 µM (active) | –
62 | COC(=O)Nc1nc2ccc(Sc3ccccc3)cc2[nH]1 | inactive | –
63 | Cc1ccc(C(=O)Nc2ccc(Cc3ccncc3)cc2)cc1[N+](=O)[O-] | 0.355 µM (active) | –
